The values that follow come from PubChem BioAssay (NCI).

Experiment [1] is described as follows: NCI Yeast Anticancer Drug Screen. Data for the rad50 strain (AID 155).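 Further: 0% = growth of vehicle-only cultures of the same strain.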 The following applies: S. cerevisiae rad50 strain growth inhibition; at 50.0 µM; stronger effect = higher value. An outline of the steps: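 Cells are treated with compound, grown, and their growth is then scored against vehicle-only cultures of the same repair-deficient yeast strain.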
Experiment [2] can be described thus: NCI Yeast Anticancer Drug Screen. Data for the mec2-1 strain (AID 157). The following applies: S. cerevisiae mec2-1 strain, at 50.0 µM, stronger effect = higher value. An outline of the steps: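 Readout is yeast growth inhibition, normalised to vehicle-treated controls, in the mec2-1 strain exposed to compound.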
Experiment [3] is described as follows: NCI Yeast Anticancer Drug Screen. Data for the sgs1 mgt1 strain (AID 161).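 Further: 0% = growth of cultures given vehicle only.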 The settings on record: S. cerevisiae sgs1 mgt1 strain, at 50.0 µM, stronger effect = higher value. An outline of the steps: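 Yeast cells carrying a defined DNA-repair defect were exposed to test compounds. Growth inhibition was measured relative to vehicle-treated controls.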
The nature of experiment [4]: NCI Yeast Anticancer Drug Screen. Data for the cln2 rad14 strain (AID 165).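 Further: 0% = growth equal to vehicle treated cultures.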 The settings on record: S. cerevisiae cln2 rad14 strain, at 50.0 µM, stronger effect = higher value. The method, boiled down: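 Relative to vehicle controls, growth inhibition of compound-treated cln2 rad14 yeast was recorded.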
Experiment [5] is described as follows: NCI Yeast Anticancer Drug Screen. Data for the bub3 strain (AID 167). The settings on record: S. cerevisiae bub3 mutant strain, at 50.0 µM, stronger effect = higher value. An outline of the steps:
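Part of a panel of yeast mutants defective in DNA damage repair or cell cycle regulation. Each strain is grown with compound, and inhibition is calculated relative to solvent-treated cultures.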

Experiment [6] is described as follows: NCI Yeast Anticancer Drug Screen. Data for the mlh1 rad18 strain (AID 175). The settings on record: S. cerevisiae mlh1 rad18 strain growth inhibition; at 50.0 µM; stronger effect = higher value. The method, boiled down:
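Test agents were incubated with a yeast strain of defined genotype (DNA damage repair defect). Inhibition of growth was derived by comparison with vehicle-exposed cultures.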

Each structure is given as a SMILES string. Compounds without any hit were thinned out: in the full panel of roughly 79,000, 15% have a hit. A number with no mark means an inactive call. The source made the active and inactive calls. No stated cut-off is given here; in the data, active means growth inhibition above about 70%; inactive means the rest.

For `Cc1ccc(C)c(NC(=O)Oc2cc(C)c(Cl)cc2C(C)C)c1`, the growth inhibition in experiment [1] was 85.8% (active); in experiment [2], 99.2% (active); in experiment [3] it was 98.5% (active); in experiment [4], 72.8% (active); in experiment [5], 98.5% (active); in experiment [6], 98.8% (active).

With `Nc1ccc(S(=O)(=O)NC(=O)NCc2ccccc2)cc1`, the growth inhibition was 0.7% in experiment [1]; -5% in experiment [2]; 3.5% in experiment [3]; -33% in experiment [4]; -10.6% in experiment [5]; -9.55% in experiment [6].

For the molecule `Nc1ccccc1C(=O)Nc1ccc(Cl)cc1C(=O)O`, the growth inhibition in experiment [1] was -7%; in experiment [2], -3%; in experiment [3], -14.2%; in experiment [4] it was -14.8%; in experiment [5], 2.65%; in experiment [6], -5.1%.

`CC1(c2ccccc2)OCC(c2ccccc2)O1` (stereo not given): the growth inhibition in experiment [1] was -9.2%; in experiment [2], -23.2%; in experiment [3], -7%; in experiment [4] it was -22%; in experiment [5] it was 12.7%; in experiment [6], 10.3%.

Take `C/C(=N\N(C)S(=O)(=O)c1ccc(C)cc1)c1ccccc1`: the growth inhibition in experiment [1] was 10.1%; in experiment [2], -6.9%; in experiment [3] it was -5.5%; in experiment [4], -30.1%; in experiment [5], -10.1%; in experiment [6] it was 0.65%.

Regarding `Cc1nc2c(ncn2C2OC(CO)C(O)C2O)c(=O)[nH]1` (stereo not given), the growth inhibition in experiment [1] was -2.7%; in experiment [2], 11.2%; in experiment [3], -2.7%; in experiment [4] it was -3.7%; in experiment [5] it was 0.85%; in experiment [6] it was -18.4%.

As for `CCc1nc(Nc2cccc(C)c2)c2cnn(-c3ccccc3)c2n1`, the growth inhibition in experiment [1] was -0.85%; in experiment [2], -15.6%; in experiment [3] it was -2.3%; in experiment [4], -22.5%; in experiment [5] it was -3.05%; in experiment [6] it was -13.8%.

Take `Cc1cc(=O)oc2nc(-c3ccccc3)[nH]c(=O)c12`: the growth inhibition in experiment [1] was 0.3%; in experiment [2], -10.2%; in experiment [3], 3.2%; in experiment [4] it was -5.4%; in experiment [5], -7.15%; in experiment [6] it was 18.3%.

As to `COc1cc2c3c(c1OC)C1(C=CC(=O)C=C1)CC3NCC2` (stereo not given), the growth inhibition in experiment [1] was -45.9%; in experiment [2] it was -4.8%; in experiment [3] it was -8.5%; in experiment [4] it was -10.1%; in experiment [5], -18.9%; in experiment [6] it was -45.6%.

For the molecule `NNC(=O)C1C2C=CC(C2)C1C(=O)NN` (stereo not given), the growth inhibition was 7.6% in experiment [1]; -8.05% in experiment [2]; -11.7% in experiment [3]; -35% in experiment [4]; 4.15% in experiment [5]; 4.2% in experiment [6].

On to `CCCCCCCCCCCCCCCCOc1ccccn1`, for which the growth inhibition in experiment [1] was -9.75%; in experiment [2], -20.6%; in experiment [3], -14.8%; in experiment [4] it was -18.8%; in experiment [5] it was -21.6%; in experiment [6], -6.9%.

On to `O=C1c2cc([N+](=O)[O-])sc2C(=O)c2c([N+](=O)[O-])csc21`, for which the growth inhibition in experiment [1] was 91% (active); in experiment [2] it was 93% (active); in experiment [3] it was 92.5% (active); in experiment [4], 91.4% (active); in experiment [5], 92.1% (active); in experiment [6], 91.3% (active).

For the molecule `COc1ccc(Cl)cc1NC(=O)c1ccc(C(=O)Nc2cc(Cl)ccc2OC)cc1`, the growth inhibition in experiment [1] was -5.85%; in experiment [2] it was 7.3%; in experiment [3] it was -10.2%; in experiment [4], -22.9%; in experiment [5] it was 0.7%; in experiment [6], 9.5%.

Consider `O=C1NC(=S)N/C1=C/c1ccc2c(c1)CCC2`, for which the growth inhibition in experiment [1] was 13.9%; in experiment [2], -20.2%; in experiment [3], 20.6%; in experiment [4] it was 12.4%; in experiment [5], 31.8%; in experiment [6], 12.7%.

As to `CC(C)(C)N(C/C=C/CN(Cc1ccccc1)Cc1ccccc1)C(C)(C)C`, the growth inhibition in experiment [1] is 32.8%; in experiment [2] it was 16.2%; in experiment [3], 25.6%; in experiment [4], 10.8%; in experiment [5], 19.8%; in experiment [6], 22.7%.

Take `O=c1c(SCc2ccccc2)c(N2CCOCC2)cnn1-c1ccccc1`: the growth inhibition is 28.4% in experiment [1]; -1.85% in experiment [2]; 22.8% in experiment [3]; 30.1% in experiment [4]; 22.1% in experiment [5]; 7.75% in experiment [6].

In the case of `CC1=C(C)CN(CCC(=O)O)C(C(N)=O)C1` (stereo not given), the growth inhibition in experiment [1] is -11.9%; in experiment [2], -2.3%; in experiment [3], -3.8%; in experiment [4] it was 17.5%; in experiment [5], 18.5%; in experiment [6] it was -10.1%.

For `COc1ccc(C2c3cc4c(cc3OC(C)(OC)C2C)OCO4)c(OC)c1` (stereo not given), the growth inhibition in experiment [1] was 5.25%; in experiment [2], 26.2%; in experiment [3] it was 32.6%; in experiment [4], -47.2%; in experiment [5], -5.85%; in experiment [6], 21%.

On to `CN(C)CCCn1c2ccccc2c2cnccc21`, for which the growth inhibition in experiment [1] was 0.5%; in experiment [2] it was -10.9%; in experiment [3], -17.6%; in experiment [4] it was -54.5%; in experiment [5], -48.2%; in experiment [6] it was 14.8%.

`CN(C)c1ccc(/C=N/N(Cc2ccccc2)c2ccccc2)cc1`: the growth inhibition in experiment [1] was -14.4%; in experiment [2], -29.1%; in experiment [3], 3.2%; in experiment [4], -11.6%; in experiment [5], 11.3%; in experiment [6] it was 10.2%.
